# Measurements from PubChem BioAssay.
# The source made the active and inactive calls. Unless noted, no rule for the calls is given here.
# Tests used:
# [1] = tested on: Wnt5a (protein binding on small-molecule microarray); experiment: Wnt5a binders on small-molecule microarray, primary screen, biophysical, 635/667 nm fluorescence (AID 1142); settings: 635 nm fluorescence, higher = more signal;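 also: fluorescence read at 667 nm with signal to noise per printed feature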
# [2] = cell viability in Huh7 cells, primary screen, cytotoxicity control for HCV replication inhibitor project, CellTiter-Glo luminescence, basal, 48 h (AID 1143); settings: Huh7 HCV replicon, higher = more signal, called active from +8 up or from −8 down;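 also: Huh7 hepatoma cells carrying a hepatitis C replication reporter with no stimulus; test concentration not given here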
# [3] = P. aeruginosa biofilm formation inhibitors, primary screen, PAO1 strain, BacTiter-Glo luminescence, LB-PBS (AID 1144); settings: 12 h, higher = more signal
# [4] = CREB reporter modulators without forskolin, primary screen, cell-based, PC12, CRE-LacZ reporter, unstimulated (AID 1145); settings: no forskolin, luminescence, 4.5 h, higher = more signal, called active from +8 up or from −8 down
# [5] = CREB reporter modulators under forskolin, primary screen, cell-based, PC12, CRE-LacZ reporter, forskolin-stimulated (AID 1146); settings: luminescence, 4.5 h, higher = more signal, called active from +8 up or from −8 down;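 also: PC12 cells with 6xCRE LacZ reporter stimulated by forskolin 10 µM; beta-galactosidase reporter signal reflecting CREB driven transcription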
# [6] = target: Streptavidin (Streptomyces avidinii) (UniProt P22629); experiment: streptavidin binders on small-molecule microarray, primary screen, artefact control for SMM compound annotation, biophysical, 635/667 nm fluorescence (AID 1147); settings: streptavidin binding, higher = more signal;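 also: signal reflects streptavidin binding to arrayed compounds as a control protein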
# Streptavidin (Streptomyces avidinii), sequence (P22629 whole entry, looked up): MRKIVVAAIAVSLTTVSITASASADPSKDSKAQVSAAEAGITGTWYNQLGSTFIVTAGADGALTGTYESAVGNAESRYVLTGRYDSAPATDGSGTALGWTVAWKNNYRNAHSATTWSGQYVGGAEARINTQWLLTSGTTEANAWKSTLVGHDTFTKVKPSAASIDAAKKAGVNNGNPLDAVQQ
# [7] = small-molecule binders of probe aInhba, primary screen, biochemical, small-molecule microarray, 635/667 nm fluorescence (AID 1148); settings: higher = more signal;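 also: score merges 667nm spot fluorescence with signal-to-noise for antibody binding to printed compounds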
# Torsin-1A (Homo sapiens) [8] = target: Torsin-1A (Homo sapiens) (UniProt O14656); experiment: torsin A binders from cell lysate, primary screen, small-molecule microarray, wild-type, 635/667 nm (AID 1149); settings: COS7 hTOR1A-WT lysate, 635 nm fluorescence, higher = more signal
# Torsin-1A (Homo sapiens), sequence (O14656 whole entry, looked up): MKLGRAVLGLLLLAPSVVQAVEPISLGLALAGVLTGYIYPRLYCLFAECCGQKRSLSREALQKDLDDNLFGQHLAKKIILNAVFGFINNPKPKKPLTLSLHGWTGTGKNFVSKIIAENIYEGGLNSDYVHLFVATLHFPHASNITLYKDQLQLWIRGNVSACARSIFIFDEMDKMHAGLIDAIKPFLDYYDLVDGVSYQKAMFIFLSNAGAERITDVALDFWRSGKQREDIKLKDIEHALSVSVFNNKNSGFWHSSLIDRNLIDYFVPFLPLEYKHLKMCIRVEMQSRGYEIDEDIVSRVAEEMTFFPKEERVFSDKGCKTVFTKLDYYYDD
# Torsin-1A (Homo sapiens) [9] = target: Torsin-1A (Homo sapiens) (UniProt O14656); experiment: small-molecule binders of mutant TOR1A in lysate, primary screen, cell lysate, small-molecule microarray, COS7 lysate, 635/667 nm fluorescence (AID 1150); settings: COS7 hTOR1A mutant lysate, 635 nm fluorescence, higher = more signal;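 also: score pools 667 nm emission and signal to noise measuring lysate protein binding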
# [10] = tested on: Sonic hedgehog protein (Shh); experiment: small-molecule binders of Shh protein, primary screen, biochemical, small-molecule microarray, 635/667 nm fluorescence (AID 1151); settings: small-molecule microarray binding, 635 nm fluorescence; higher = more signal;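 also: Shh protein binding to compounds spotted on small-molecule microarray slides; score combines spot fluorescence intensity with signal-to-noise across triplicate slides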
# [11] = E. coli DRC41 culture turbidity changes, primary screen, E. coli filamentation inducer project, strain DRC41, OD650, 48 h (AID 1152);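 also: E. coli MC1000 strain DRC41 lacking acrAB efflux pump and sulA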; settings: E. coli DRC41 (acrAB sulA), higher = more signal, called active from +8 up or from −8 down
# [12] = small-molecule binders of probe aLefty1, primary screen, biochemical, small-molecule microarray, 635/667 nm fluorescence (AID 1153); settings: higher = more signal;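 also: score merges spot fluorescence with signal-to-noise ratio from the scanned slide images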
# [13] = PSAC antagonists in infected red cells, primary screen, cell-based, P. falciparum Indochina, OD700, 1 h (AID 1154); settings: P. falciparum Indochina infected RBC osmotic lysis, higher = more signal, called active from +8 up or from −8 down
# [14] = PSAC antagonists in infected red cells, primary screen, cell-based, P. falciparum Indochina, OD700, 2 h (AID 1155);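 also: lysis reports solute entry through the parasite surface anion channel PSAC; channel blockers reduce lysis of infected cells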; settings: P. falciparum Indochina infected erythrocytes, osmotic lysis OD700; higher = more signal, called active from +8 up or from −8 down
# [15] = osmotic lysis modulators in infected erythrocytes, primary screen, PSAC antagonist project, cell-based, P. falciparum Indochina, OD700, 3 h (AID 1156); settings: higher = more signal, called active from +8 up or from −8 down
# [16] = PSAC antagonists in infected red cells, primary screen, cell-based, P. falciparum Indochina, OD700, 18 h (AID 1157); settings: P. falciparum Indochina infected erythrocytes, osmotic lysis OD700, 18 h; higher = more signal, called active from +8 up or from −8 down
# [17] = modulators of S6 phosphorylation in cells, primary screen, cell-based, A549, cytoblot, luminescence, serum-stimulated (AID 1158); settings: A549 phospho-S6 cytoblot, 5 h, higher = more signal;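 also: serum-stimulated A549 lung adenocarcinoma cells; signal is phosphorylated S6 detected by cytoblot immunostaining with HRP secondary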
# [18] = target: NADPH oxidase 2 (Homo sapiens) (UniProt P04839); experiment: NOX2-dependent H2O2 signal modulators, primary screen, NOX inhibitor project, cell-based, HEK293-NOX2, PMA-stimulated, Amplex Red fluorescence (AID 1159); settings: 45 min, higher = more signal, called active from +8 up or from −8 down; also: test concentration not given here
# NADPH oxidase 2 (Homo sapiens), sequence (P04839 whole entry, looked up): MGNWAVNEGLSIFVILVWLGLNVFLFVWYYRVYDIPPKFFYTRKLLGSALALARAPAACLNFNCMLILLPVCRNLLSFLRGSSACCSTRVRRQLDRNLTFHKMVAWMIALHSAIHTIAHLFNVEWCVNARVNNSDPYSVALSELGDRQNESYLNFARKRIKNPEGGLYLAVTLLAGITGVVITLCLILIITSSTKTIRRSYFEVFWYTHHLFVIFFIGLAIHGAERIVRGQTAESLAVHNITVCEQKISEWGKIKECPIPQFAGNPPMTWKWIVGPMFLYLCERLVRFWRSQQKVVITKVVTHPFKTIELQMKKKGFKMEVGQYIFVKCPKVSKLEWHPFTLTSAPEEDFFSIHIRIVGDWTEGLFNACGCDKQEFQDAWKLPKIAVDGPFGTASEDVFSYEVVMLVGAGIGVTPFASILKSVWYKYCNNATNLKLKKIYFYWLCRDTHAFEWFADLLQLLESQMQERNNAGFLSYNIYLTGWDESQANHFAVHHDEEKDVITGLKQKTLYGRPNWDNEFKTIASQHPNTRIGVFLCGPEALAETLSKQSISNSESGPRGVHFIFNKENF
# [19] = target: NADPH oxidase 4 (Homo sapiens) (UniProt Q9NPH5); experiment: NOX4-dependent H2O2 signal modulators, primary screen, NOX inhibitor project, cell-based, HEK293-NOX4, tetracycline-induced, Amplex Red fluorescence (AID 1160); settings: 45 min, higher = more signal, called active from +8 up or from −8 down
# NADPH oxidase 4 (Homo sapiens), sequence (Q9NPH5 whole entry, looked up): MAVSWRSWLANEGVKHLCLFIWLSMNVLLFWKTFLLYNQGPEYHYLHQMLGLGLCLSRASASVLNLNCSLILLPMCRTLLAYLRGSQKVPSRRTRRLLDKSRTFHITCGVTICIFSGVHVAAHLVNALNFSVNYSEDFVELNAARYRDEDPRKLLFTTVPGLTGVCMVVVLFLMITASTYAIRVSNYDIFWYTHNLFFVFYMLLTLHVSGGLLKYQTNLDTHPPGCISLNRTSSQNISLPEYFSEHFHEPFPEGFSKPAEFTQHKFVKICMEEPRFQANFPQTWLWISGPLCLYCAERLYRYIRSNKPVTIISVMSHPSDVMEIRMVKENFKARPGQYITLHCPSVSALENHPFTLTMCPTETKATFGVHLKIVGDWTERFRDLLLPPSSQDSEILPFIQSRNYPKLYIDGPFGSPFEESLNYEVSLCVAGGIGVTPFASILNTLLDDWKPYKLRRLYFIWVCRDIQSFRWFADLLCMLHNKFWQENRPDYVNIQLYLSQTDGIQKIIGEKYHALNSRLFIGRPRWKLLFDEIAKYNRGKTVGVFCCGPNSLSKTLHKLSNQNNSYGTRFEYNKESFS
# [20] = target: NADPH oxidase 5 (Homo sapiens) (UniProt Q96PH1); experiment: NOX5-dependent H2O2 signal modulators, primary screen, NOX inhibitor project, cell-based, HEK293-NOX5, Amplex Red fluorescence (AID 1161); settings: HEK293-NOX5, ionomycin, 45 min, higher = more signal
# NADPH oxidase 5 (Homo sapiens), sequence (Q96PH1 whole entry, looked up): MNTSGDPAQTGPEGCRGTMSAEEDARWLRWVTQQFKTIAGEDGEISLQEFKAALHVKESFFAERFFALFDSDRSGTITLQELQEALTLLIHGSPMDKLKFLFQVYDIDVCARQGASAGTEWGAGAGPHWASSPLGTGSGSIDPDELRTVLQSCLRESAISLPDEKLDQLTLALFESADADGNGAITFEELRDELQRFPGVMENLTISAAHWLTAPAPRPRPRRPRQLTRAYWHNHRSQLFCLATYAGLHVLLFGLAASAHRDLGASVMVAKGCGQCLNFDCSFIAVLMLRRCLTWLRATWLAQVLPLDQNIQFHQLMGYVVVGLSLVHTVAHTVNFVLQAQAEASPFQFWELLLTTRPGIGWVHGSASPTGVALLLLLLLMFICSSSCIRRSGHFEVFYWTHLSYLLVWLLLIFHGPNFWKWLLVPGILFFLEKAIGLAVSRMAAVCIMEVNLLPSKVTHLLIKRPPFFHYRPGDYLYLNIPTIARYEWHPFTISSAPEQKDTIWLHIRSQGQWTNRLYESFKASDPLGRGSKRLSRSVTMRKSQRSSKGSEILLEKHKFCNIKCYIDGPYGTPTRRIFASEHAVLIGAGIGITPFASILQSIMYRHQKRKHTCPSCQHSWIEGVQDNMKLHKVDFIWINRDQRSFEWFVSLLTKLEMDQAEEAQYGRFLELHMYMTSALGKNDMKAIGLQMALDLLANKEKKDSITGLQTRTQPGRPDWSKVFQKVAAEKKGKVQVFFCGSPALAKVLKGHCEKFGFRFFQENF
structure (smiles),measurement,setting,value
CCN(CC)c1ccc(N2CC=CC34O[C@@H]5C=CCCOC(=O)C5[C@H]3C(=O)N(CCCCCCO)[C@@H]4C2=O)cc1 (stereo not given in full),composite z-score,[1],-0.212
same,z-score,[2],-1.32 (inactive)
same,z-score,[3],-1.35 (inactive)
same,z-score,[4],-1.85 (inactive)
same,z-score,[5],-0.716 (inactive)
same,composite z-score,[6],-0.729
same,composite z-score,[7],-0.209
same,composite z-score,Torsin-1A (Homo sapiens) [8],0.454
same,composite z-score,Torsin-1A (Homo sapiens) [9],1.57
same,composite z-score,[10],-0.179
same,z-score,[11],3.12 (inactive)
same,composite z-score,[12],-0.0361
same,z-score,[13],1.25 (inactive)
same,z-score,[14],0.392 (inactive)
same,z-score,[15],0.474 (inactive)
same,z-score,[16],-0.53 (inactive)
same,z-score,[17],0.872
same,z-score,[18],-0.089 (inactive)
same,z-score,[19],0.576 (inactive)
same,z-score,[20],0.762
CC(C)C[C@@H]1NC(=O)[C@@H]2C[C@H](C(=O)NCc3ccc(F)cc3)[C@H](c3cccc(OCCO)c3)N2C1=O,composite z-score,[1],1.9
same,z-score,[2],-0.119 (inactive)
same,z-score,[3],-1.53 (inactive)
same,z-score,[4],0.826 (inactive)
same,z-score,[5],-0.798 (inactive)
same,composite z-score,[6],-0.443
same,composite z-score,[7],0.286
same,composite z-score,Torsin-1A (Homo sapiens) [8],0.265
same,composite z-score,Torsin-1A (Homo sapiens) [9],1.3
same,composite z-score,[10],1.75
same,z-score,[11],1.39 (inactive)
same,composite z-score,[12],-0.204
same,z-score,[13],8.19 (active)
same,z-score,[14],0.722 (inactive)
same,z-score,[15],-1.79 (inactive)
same,z-score,[16],0.546 (inactive)
same,z-score,[17],0.74
same,z-score,[18],1.33 (inactive)
same,z-score,[19],1.08 (inactive)
same,z-score,[20],1.44
[N-]=[N+]=Nc1ccccc1[C@@H]1OC(c2ccc(OCCCO)cc2)=N[C@]1(Cc1ccccc1)C(=O)N1CCOCC1,composite z-score,[1],0.546
same,z-score,[2],-3.97 (inactive)
same,z-score,[3],0.617 (inactive)
same,z-score,[4],1.56 (inactive)
same,z-score,[5],-1.42 (inactive)
same,composite z-score,[6],1.35
same,composite z-score,[7],0.0658
same,composite z-score,Torsin-1A (Homo sapiens) [8],0.311
same,composite z-score,Torsin-1A (Homo sapiens) [9],0.58
same,composite z-score,[10],-0.3
same,z-score,[11],0.123 (inactive)
same,composite z-score,[12],0.391
same,z-score,[13],31.8 (active)
same,z-score,[14],32.1 (active)
same,z-score,[15],2.51 (inactive)
same,z-score,[16],3.91 (inactive)
same,z-score,[17],-0.37
same,z-score,[18],-0.507 (inactive)
same,z-score,[19],-0.36 (inactive)
same,z-score,[20],-1.77
CCC(CC)C(O)C1C=CC2C(=O)NC(=O)C2N1Nc1ccccn1 (stereo not given),composite z-score,[1],-0.108
same,z-score,[2],1.06 (inactive)
same,z-score,[3],-0.515 (inactive)
same,z-score,[4],0.246 (inactive)
same,z-score,[5],0.783 (inactive)
same,composite z-score,[6],-0.12
same,composite z-score,[7],-0.016
same,composite z-score,Torsin-1A (Homo sapiens) [8],0.147
same,composite z-score,Torsin-1A (Homo sapiens) [9],0.317
same,composite z-score,[10],0.186
same,z-score,[11],-0.613 (inactive)
same,composite z-score,[12],0.158
same,z-score,[13],0.146 (inactive)
same,z-score,[14],0.519 (inactive)
same,z-score,[15],-0.02 (inactive)
same,z-score,[16],0.973 (inactive)
same,z-score,[17],-0.534
same,z-score,[18],-1.58 (inactive)
same,z-score,[19],-2.05 (inactive)
same,z-score,[20],-1.52
C=C[C@H](C)[C@@H](OC(=O)Nc1ccc(OC)cc1)c1ccc(O)c2ccccc12,composite z-score,[1],0.198
same,z-score,[2],-6 (inactive)
same,z-score,[3],-0.899 (inactive)
same,z-score,[4],0.804 (inactive)
same,z-score,[5],0.819 (inactive)
same,composite z-score,[6],-0.387
same,composite z-score,[7],-0.206
same,composite z-score,Torsin-1A (Homo sapiens) [8],0.308
same,composite z-score,Torsin-1A (Homo sapiens) [9],0.422
same,composite z-score,[10],1.36
same,z-score,[11],-0.368 (inactive)
same,composite z-score,[12],0.0903
same,z-score,[13],3.54 (inactive)
same,z-score,[14],0.265 (inactive)
same,z-score,[15],-0.122 (inactive)
same,z-score,[16],0.132 (inactive)
same,z-score,[17],-0.751
same,z-score,[18],-5.53 (inactive)
same,z-score,[19],-1.89 (inactive)
same,z-score,[20],-0.55
COc1ccc(C#Cc2ccc3c(c2)[C@]2(C(=O)N3)[C@H](C(=O)Nc3nc4ccccc4s3)[C@H]3C(=O)O[C@H](c4ccccc4)[C@H](c4ccccc4)N3[C@@H]2c2ccc(O)cc2)cc1,composite z-score,[1],0.823
same,z-score,[2],-1.3 (inactive)
same,z-score,[3],-0.782 (inactive)
same,z-score,[4],0.0653 (inactive)
same,z-score,[5],-0.0135 (inactive)
same,composite z-score,[6],2.25
same,composite z-score,[7],1.43
same,composite z-score,Torsin-1A (Homo sapiens) [8],1.41
same,composite z-score,Torsin-1A (Homo sapiens) [9],0.903
same,composite z-score,[10],2.02
same,z-score,[11],0.663 (inactive)
same,composite z-score,[12],1.1
same,z-score,[13],-0.383 (inactive)
same,z-score,[14],0.53 (inactive)
same,z-score,[15],-6.71 (inactive)
same,z-score,[16],0.957 (inactive)
same,z-score,[17],-0.249
same,z-score,[18],0.548 (inactive)
same,z-score,[19],0.792 (inactive)
same,z-score,[20],-2.5
COc1cc2c(cc1OC)CN(C(=O)[C@H]1[C@@H]3C(=O)O[C@@H](c4ccccc4)[C@@H](c4ccccc4)N3[C@@H](c3ccc(O)cc3)[C@]13C(=O)Nc1ccc(C#CCCO)cc13)CC2,composite z-score,[1],-0.0279
same,z-score,[2],-1.04 (inactive)
same,z-score,[3],-0.827 (inactive)
same,z-score,[4],0.0653 (inactive)
same,z-score,[5],-0.163 (inactive)
same,composite z-score,[6],0.491
same,composite z-score,[7],-0.0405
same,composite z-score,Torsin-1A (Homo sapiens) [8],0.0143
same,composite z-score,Torsin-1A (Homo sapiens) [9],0.618
same,composite z-score,[10],0.0545
same,z-score,[11],0.675 (inactive)
same,composite z-score,[12],-0.147
same,z-score,[13],1.06 (inactive)
same,z-score,[14],0.736 (inactive)
same,z-score,[15],1.15 (inactive)
same,z-score,[16],0.689 (inactive)
same,z-score,[17],0.503
same,z-score,[18],1.38 (inactive)
same,z-score,[19],-0.0637 (inactive)
same,z-score,[20],1.08
COc1ccc([Si](C)(C)[C@@H]2[C@@H](CCO)O[C@]3(C(=O)N(Cc4ccc(N(C=O)c5ccccc5)cc4)c4ccccc43)[C@H]2C)cc1,composite z-score,[1],0.0862
same,z-score,[2],-6.2 (inactive)
same,z-score,[3],0.00917 (inactive)
same,z-score,[4],4.55 (inactive)
same,z-score,[5],1.03 (inactive)
same,composite z-score,[6],0.426
same,composite z-score,[7],0.106
same,composite z-score,Torsin-1A (Homo sapiens) [8],0.164
same,composite z-score,Torsin-1A (Homo sapiens) [9],0.469
same,composite z-score,[10],0.868
same,z-score,[11],-0.482 (inactive)
same,composite z-score,[12],-0.06
same,z-score,[13],4.33 (inactive)
same,z-score,[14],2.33 (inactive)
same,z-score,[15],0.287 (inactive)
same,z-score,[16],1.7 (inactive)
same,z-score,[17],0.257
same,z-score,[18],1.07 (inactive)
same,z-score,[19],1.52 (inactive)
same,z-score,[20],2.89
